# Reference: PubChem BioAssay (NCATS)
# Records with an inconclusive call do not appear. Active and inactive are the calls of the source. Unless noted, calls follow the shape of the dose curve; as a rule, active = well fitted curve in the direction sought with a large enough effect; inconclusive = small, poorly fitted or top-dose-only effect, or another doubt; inactive = no such curve, though single readings can be large; an effect the other way counts as inactive or inconclusive.
# Target: Peptidyl-prolyl cis-trans isomerase NIMA-interacting 1 (Homo sapiens) (UniProt Q13526)
# Sequence (Q13526 whole entry, looked up): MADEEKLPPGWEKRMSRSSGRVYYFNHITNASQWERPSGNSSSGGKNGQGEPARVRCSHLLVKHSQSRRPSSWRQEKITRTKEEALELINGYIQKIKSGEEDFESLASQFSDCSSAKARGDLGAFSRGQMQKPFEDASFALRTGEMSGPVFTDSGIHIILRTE
# Test: qHTS Validation Assay to Find Inhibitors of Pin1 (AID 504536; active = well fitted inhibition curve with a large enough effect in the polarisation, with a control signal flat, not every such curve was filed as active; the % refers to the polarisation)
# Details: Pin1 fluorescence polarization peptide binding assay; series mostly up to 57.5 µM
# How it was run: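 Fluorescence polarization competition: compounds (titration) displace HiFluor-488-labeled Pin1-1b peptide from Pin1 (0.3 uM final) in pH 7.5 HEPES buffer with DTT, 10 min at room temperature; %Activity normalized to no-enzyme wells, curves fitted.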
row,SMILES,outcome
1,COc1ccc2cc([S+]([O-])Cc3ncc(C)c(OC)c3C)nc2c1,inactive
2,O=c1[nH]c(=O)n([C@H]2C[C@@H](O)[C@@H](CO)O2)cc1C=CBr,inactive
3,CN[C@H](CC(C)C)C(=O)N[C@H]1C(=O)N[C@@H](CC(N)=O)C(=O)N[C@@H]2C(=O)N[C@H]3C(=O)N[C@H](C(=O)N[C@H](C(=O)O)c4cc(O)cc(O)c4-c4cc3ccc4O)[C@H](O)c3ccc(c(Cl)c3)Oc3cc2cc(c3O[C@@H]2O[C@H](CO)[C@@H](O)[C@H](O)[C@@H]2O[C@H]2C[C@](C)(N)[C@H](O)[C@H](C)O2)Oc2ccc(cc2Cl)[C@H]1O,inactive

# Target: Phosphoglycerate kinase, glycosomal (Trypanosoma brucei brucei) (UniProt P07378)
# Sequence (P07378 whole entry, looked up): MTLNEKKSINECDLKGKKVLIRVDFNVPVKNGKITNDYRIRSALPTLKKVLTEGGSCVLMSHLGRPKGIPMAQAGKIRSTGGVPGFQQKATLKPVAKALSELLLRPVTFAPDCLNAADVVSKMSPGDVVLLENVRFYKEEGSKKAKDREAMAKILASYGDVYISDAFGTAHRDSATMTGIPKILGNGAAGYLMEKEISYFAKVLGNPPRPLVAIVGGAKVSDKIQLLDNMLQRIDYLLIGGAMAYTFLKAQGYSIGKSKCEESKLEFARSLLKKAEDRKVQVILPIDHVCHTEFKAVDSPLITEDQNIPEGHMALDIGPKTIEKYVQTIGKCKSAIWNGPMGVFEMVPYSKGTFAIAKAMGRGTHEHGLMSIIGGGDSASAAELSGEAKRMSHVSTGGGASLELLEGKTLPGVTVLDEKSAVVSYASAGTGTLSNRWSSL
# Test: qHTS Validation Assay to Find Inhibitors of Phosphoglycerate Kinase (AID 504547)
# Details: enzymatic PGK inhibition, coupled luminescence read-out; series mostly up to 57.5 µM
# How it was run: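 Substrate/PGK mix plus compound; reaction started with GAPDH (100nM final) to form 1,3-BPG; 60 min RT; Kinase-Glo Plus 10 min; luminescence. TEA 100mM pH 7.6, MgCl2 5mM, Tween-20 0.01%.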
row,SMILES,outcome
1,COc1ccc2cc([S+]([O-])Cc3ncc(C)c(OC)c3C)nc2c1,inactive
2,O=c1[nH]c(=O)n([C@H]2C[C@@H](O)[C@@H](CO)O2)cc1C=CBr,inactive
3,CN[C@H](CC(C)C)C(=O)N[C@H]1C(=O)N[C@@H](CC(N)=O)C(=O)N[C@@H]2C(=O)N[C@H]3C(=O)N[C@H](C(=O)N[C@H](C(=O)O)c4cc(O)cc(O)c4-c4cc3ccc4O)[C@H](O)c3ccc(c(Cl)c3)Oc3cc2cc(c3O[C@@H]2O[C@H](CO)[C@@H](O)[C@H](O)[C@@H]2O[C@H]2C[C@](C)(N)[C@H](O)[C@H](C)O2)Oc2ccc(cc2Cl)[C@H]1O,inactive

# Target: phosphoglycerate mutase (Leishmania major) (UniProt Q4Q090)
# Sequence (Q4Q090 1-553): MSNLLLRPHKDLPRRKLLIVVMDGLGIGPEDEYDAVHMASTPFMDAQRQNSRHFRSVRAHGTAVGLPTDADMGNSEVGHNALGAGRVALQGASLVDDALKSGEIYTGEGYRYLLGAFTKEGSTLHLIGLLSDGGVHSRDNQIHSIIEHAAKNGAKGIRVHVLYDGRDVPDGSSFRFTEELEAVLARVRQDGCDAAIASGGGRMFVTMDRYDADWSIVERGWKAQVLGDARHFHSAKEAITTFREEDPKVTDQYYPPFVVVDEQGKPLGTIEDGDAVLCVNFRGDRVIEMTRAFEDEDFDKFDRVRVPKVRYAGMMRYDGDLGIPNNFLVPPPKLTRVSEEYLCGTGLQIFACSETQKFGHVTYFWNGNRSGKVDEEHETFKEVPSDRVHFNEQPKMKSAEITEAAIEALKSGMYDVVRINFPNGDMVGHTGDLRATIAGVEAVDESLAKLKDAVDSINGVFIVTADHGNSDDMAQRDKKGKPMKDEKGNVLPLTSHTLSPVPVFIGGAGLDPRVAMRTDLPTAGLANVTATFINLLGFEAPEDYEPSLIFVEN
# Test: qHTS Validation Assay to Find Inhibitors of Phosphoglycerate Mutase (AID 504548);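 also: end-point luminescence from Kinase-GloPlus after the PGAM reaction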
# Details: biochemical enzyme activity; series mostly up to 57.5 µM
# How it was run: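 Inhibition of L. major PGAM was assessed by Kinase-GloPlus luminescence following a 45-minute room-temperature reaction with enzyme at 1.25nM final.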
row,SMILES,outcome
1,COc1ccc2cc([S+]([O-])Cc3ncc(C)c(OC)c3C)nc2c1,inactive
2,O=c1[nH]c(=O)n([C@H]2C[C@@H](O)[C@@H](CO)O2)cc1C=CBr,inactive
3,CN[C@H](CC(C)C)C(=O)N[C@H]1C(=O)N[C@@H](CC(N)=O)C(=O)N[C@@H]2C(=O)N[C@H]3C(=O)N[C@H](C(=O)N[C@H](C(=O)O)c4cc(O)cc(O)c4-c4cc3ccc4O)[C@H](O)c3ccc(c(Cl)c3)Oc3cc2cc(c3O[C@@H]2O[C@H](CO)[C@@H](O)[C@H](O)[C@@H]2O[C@H]2C[C@](C)(N)[C@H](O)[C@H](C)O2)Oc2ccc(cc2Cl)[C@H]1O,inactive

# Target: Ubiquitin carboxyl-terminal hydrolase 1 (Homo sapiens) (UniProt O94782)
# Sequence (O94782 whole entry, looked up): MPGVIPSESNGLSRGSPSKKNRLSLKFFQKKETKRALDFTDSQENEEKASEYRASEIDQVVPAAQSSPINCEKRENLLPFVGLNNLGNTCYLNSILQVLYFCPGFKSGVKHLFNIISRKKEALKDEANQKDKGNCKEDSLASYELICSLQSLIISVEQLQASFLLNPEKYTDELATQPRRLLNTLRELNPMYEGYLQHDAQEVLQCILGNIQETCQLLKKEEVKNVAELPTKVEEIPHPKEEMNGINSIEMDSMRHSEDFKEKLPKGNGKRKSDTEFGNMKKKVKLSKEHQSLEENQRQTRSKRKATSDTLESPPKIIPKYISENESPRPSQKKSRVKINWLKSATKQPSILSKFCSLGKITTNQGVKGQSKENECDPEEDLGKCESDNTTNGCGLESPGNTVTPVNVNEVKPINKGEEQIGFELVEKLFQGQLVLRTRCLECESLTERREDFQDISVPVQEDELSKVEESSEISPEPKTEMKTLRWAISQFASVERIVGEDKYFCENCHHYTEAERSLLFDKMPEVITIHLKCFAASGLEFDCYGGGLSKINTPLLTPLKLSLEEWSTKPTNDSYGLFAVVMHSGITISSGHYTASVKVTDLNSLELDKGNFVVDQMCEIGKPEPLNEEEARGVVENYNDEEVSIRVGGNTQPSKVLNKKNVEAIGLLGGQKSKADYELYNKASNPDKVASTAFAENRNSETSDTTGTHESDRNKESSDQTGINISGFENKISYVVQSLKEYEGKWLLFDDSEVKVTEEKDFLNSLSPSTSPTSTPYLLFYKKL
# Test: Inhibitors of USP1/UAF1: Pilot qHTS (AID 504865);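 also: rhodamine fluorescence freed from ubiquitin-rhodamine substrate followed over time; top concentration of the series differs between compounds; nearly all actives have a fitted effect of over 35% in size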
# Details: purified USP1/UAF1, Ub-rhodamine cleavage fluorescence; series mostly up to 114 µM
# How it was run: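 In 50mM HEPES pH 7.8 containing 0.5mM EDTA, 1mM TCEP, 0.1 mg/ml BSA and 0.01% Tween-20, 1nM USP1/UAF1 is exposed to compound for 15 min, then Ub-Rho (150nM final) is added and fluorescence is read over time.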
row,SMILES,outcome
1,CN(N=O)C(=O)N[C@H]1C(O)OC(CO)[C@@H](O)[C@H]1O (stereo partly specified),inactive
2,C[C@@]12C(=O)OC(=O)[C@@]1(C)C1CCC2O1,inactive
3,CCN1CCN(C(=O)N[C@H](C(=O)N[C@@H]2C(=O)N3C(C(=O)O)=C(CSc4nnnn4C)CS[C@@H]23)c2ccc(O)cc2)C(=O)C1=O,inactive
4,Cc1ccc(O)c(C(CCN(C(C)C)C(C)C)c2ccccc2)c1 (stereo unspecified),inactive
5,O=C(O)C=Cc1ccc(Cn2ccnc2)cc1,inactive
6,COc1ccc(C(C)=O)c(O)c1,inactive
7,O=c1[nH]c(=O)n([C@H]2C[C@@H](O)[C@@H](CO)O2)cc1C=CBr,inactive
8,COc1ccc([C@@H]2CNC(=O)C2)cc1OC1CCCC1,inactive
9,Cc1cc(O)c2c(c1)C(=O)c1cccc(O)c1C2=O,inactive
10,COc1ccc2c(c1OC)C(=O)OC2[C@H]1c2c(cc3c(c2OC)OCO3)CCN1C (stereo partly specified),inactive
11,CCOC(=O)C1=C(C)NC(=S)NC1c1cccc(O)c1 (stereo unspecified),inactive
12,Nc1nc2c(c(=O)[nH]1)N(C=O)[C@H](CNc1ccc(C(=O)N[C@@H](CCC(=O)O)C(=O)O)cc1)CN2,inactive
13,CN(C)CC[C@H](c1ccc(Cl)cc1)c1ccccn1,inactive
14,OCC(O)C(O)C(O)CO (stereo unspecified),inactive
15,c1coc(CNc2ncnc3nc[nH]c23)c1,inactive

# Tested on: not listed separately
# Test: qHTS for Inhibitors of ATXN expression: Validation of Cytotoxic Assay (AID 588349)
# Details: cytotoxicity counter-screen for ATXN expression inhibitors, cell viability; series mostly up to 57.1 µM
# How it was run: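 HEK293 cells treated with titrated compound for 72 hr at 37 degrees C; viability read as intracellular ATP by CellTiter Glo luminescence.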
row,SMILES,outcome
1,COc1ccc2cc([S+]([O-])Cc3ncc(C)c(OC)c3C)nc2c1,inactive
2,O=c1[nH]c(=O)n([C@H]2C[C@@H](O)[C@@H](CO)O2)cc1C=CBr,inactive
3,CN[C@H](CC(C)C)C(=O)N[C@H]1C(=O)N[C@@H](CC(N)=O)C(=O)N[C@@H]2C(=O)N[C@H]3C(=O)N[C@H](C(=O)N[C@H](C(=O)O)c4cc(O)cc(O)c4-c4cc3ccc4O)[C@H](O)c3ccc(c(Cl)c3)Oc3cc2cc(c3O[C@@H]2O[C@H](CO)[C@@H](O)[C@H](O)[C@@H]2O[C@H]2C[C@](C)(N)[C@H](O)[C@H](C)O2)Oc2ccc(cc2Cl)[C@H]1O,inactive

# Tested on: not listed separately
# Test: qHTS for Inhibitors of ATXN expression: Validation (AID 588378); also: nearly all actives have a fitted effect of over 75% in size
# Details: cell-based ATXN2 expression reporter assay, luminescence; series mostly up to 57.1 µM
# How it was run: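 Compounds were pinned onto attached HEK293 cells carrying an ATXN2-firefly luciferase construct and incubated 24 hrs at 37 degrees C. Each well then received a fluorescent viability reagent followed by luciferase substrate for end-point luminescence.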
row,SMILES,outcome
1,COc1ccc2cc([S+]([O-])Cc3ncc(C)c(OC)c3C)nc2c1,inactive
2,O=c1[nH]c(=O)n([C@H]2C[C@@H](O)[C@@H](CO)O2)cc1C=CBr,inactive
3,CN[C@H](CC(C)C)C(=O)N[C@H]1C(=O)N[C@@H](CC(N)=O)C(=O)N[C@@H]2C(=O)N[C@H]3C(=O)N[C@H](C(=O)N[C@H](C(=O)O)c4cc(O)cc(O)c4-c4cc3ccc4O)[C@H](O)c3ccc(c(Cl)c3)Oc3cc2cc(c3O[C@@H]2O[C@H](CO)[C@@H](O)[C@H](O)[C@@H]2O[C@H]2C[C@](C)(N)[C@H](O)[C@H](C)O2)Oc2ccc(cc2Cl)[C@H]1O,inactive

# Target: DNA dC->dU-editing enzyme APOBEC-3G (Homo sapiens) (UniProt Q9HC16)
# Sequence (Q9HC16 whole entry, looked up): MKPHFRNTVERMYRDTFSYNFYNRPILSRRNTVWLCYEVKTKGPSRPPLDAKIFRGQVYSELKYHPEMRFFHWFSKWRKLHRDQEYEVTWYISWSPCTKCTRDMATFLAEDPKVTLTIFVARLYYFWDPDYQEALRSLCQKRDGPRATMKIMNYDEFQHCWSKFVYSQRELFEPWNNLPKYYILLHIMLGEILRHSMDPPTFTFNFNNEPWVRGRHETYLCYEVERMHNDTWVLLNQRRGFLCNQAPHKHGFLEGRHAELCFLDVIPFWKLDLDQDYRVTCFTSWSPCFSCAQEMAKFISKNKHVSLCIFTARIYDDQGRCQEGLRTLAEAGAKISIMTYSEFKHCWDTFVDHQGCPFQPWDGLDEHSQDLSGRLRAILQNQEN
# Test: qHTS for inhibitors of Vif-A3G interactions: Validation (AID 588379)
# Details: Vif-A3G protein interaction assay; series mostly up to 46.1 µM
# How it was run: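 HeLa cells stably expressing Vif and A3G-eYFP, 700 cells/well, incubated overnight at 37 deg C, then exposed to compound overnight at 37 deg C. Inhibition of Vif-mediated degradation read as increased yellow fluorescence (Ex 488/Em 500-530) by laser-scanning cytometry.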
row,SMILES,outcome
1,CN(N=O)C(=O)N[C@H]1C(O)OC(CO)[C@@H](O)[C@H]1O (stereo partly specified),inactive
2,COc1cc2c(cc1O)CCC1C2CC[C@@]2(C)C1CC[C@@H]2O (stereo partly specified),inactive
3,CC(C)[C@H](CO)Nc1nc(Nc2cccc(Cl)c2)c2ncn(C(C)C)c2n1,inactive
4,O=C(O)C=Cc1ccc(Cn2ccnc2)cc1,inactive
5,COc1cc2ncnc(Nc3cccc(Br)c3)c2cc1OC,inactive
6,COc1ccc([C@@H]2CNC(=O)C2)cc1OC1CCCC1,inactive
7,Cc1cc(O)c2c(c1)C(=O)c1cccc(O)c1C2=O,inactive
8,O=c1c(O)c(-c2ccc(O)c(O)c2)oc2cc(O)ccc12,inactive
9,CCOC(=O)C1=C(C)NC(=S)NC1c1cccc(O)c1 (stereo unspecified),inactive
10,CC(Oc1ccc(O)cc1)(P(=O)(O)O)P(=O)(O)O,inactive
11,c1coc(CNc2ncnc3nc[nH]c23)c1,inactive
